PubChem BioAssay
Active and inactive are the calls of the source. Unless noted, no rule for the calls is given here.

Legend:
[1] = kinase inhibitors against Plasmodium liver-stage infection, cell-based, known kinase inhibitor set, luminescence, hepatoma host viability (AID 624392); conditions: Plasmodium liver stage in hepatoma cells, luciferase luminescence, concentration not given here; liver cell % of control: measured here: host liver cell viability; parasite % of control: stronger effect = lower value;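 also: infected cells incubated roughly two days before readout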
[2] = modulators of glucocorticoid suppression of NF-kB, cell-based, luciferase, IL-1B stimulus, dexamethasone (AID 624486); conditions: NF-kB luciferase reporter, IL-1B + dexamethasone, luminescence; percent of negative control (+Dex): actives lie on both sides, concentration not given here; z-score: measured here: IL-1B alone, no Dex;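 as to percent of negative control (+Dex): 100% = mean signal of vehicle control wells on the plate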
[3] = kinase inhibitors altering Pseudomonas killing of worms, whole organism (AID 651566);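 also: tested at 14 µM; sign flipped so higher z means a lower ratio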; conditions: C. elegans killed by P. aeruginosa, survival ratio
[4] = activators of macrophage pro-inflammatory response, cell-based, murine, luminescence (AID 652131); conditions: murine macrophage pro-inflammatory reporter, stronger effect = higher value
[5] = target: Cellular tumor antigen p53 (Homo sapiens) (UniProt P04637); test: kinase inhibitors altering GFP-p53 stability in HPV16-positive cells, imaging, known kinase inhibitor set, EGFP/DsRed ratio (AID 1053116); conditions: stronger effect = higher value; EGFP object count: measured here: GFP-p53 positive objects count;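 also: cells exposed to compounds for 24 h at 37 °C before reading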
Chain of Cellular tumor antigen p53 (Homo sapiens) (P04637 whole entry, looked up): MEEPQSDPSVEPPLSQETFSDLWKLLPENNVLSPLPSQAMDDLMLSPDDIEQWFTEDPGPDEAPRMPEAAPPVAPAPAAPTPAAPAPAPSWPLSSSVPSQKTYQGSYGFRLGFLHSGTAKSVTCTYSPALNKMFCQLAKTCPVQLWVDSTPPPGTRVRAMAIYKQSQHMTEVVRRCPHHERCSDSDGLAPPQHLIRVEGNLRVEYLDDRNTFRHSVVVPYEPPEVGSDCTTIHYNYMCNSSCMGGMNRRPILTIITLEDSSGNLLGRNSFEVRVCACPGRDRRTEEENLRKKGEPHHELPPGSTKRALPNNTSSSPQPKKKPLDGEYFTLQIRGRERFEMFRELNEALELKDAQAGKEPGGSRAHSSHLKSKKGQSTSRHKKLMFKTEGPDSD

[6] = IRF3 reporter activation in THP-1 macrophages, cell-based, PMA-stimulated THP-1, luminescence (AID 1053176); conditions: PMA-differentiated THP-1, IRF3 reporter luminescence; stronger effect = higher value
[7] = survival rescue of mitochondrial mutant cells in low glucose, primary screen, MELAS cybrids, Rieske KO mouse fibroblasts, CellTiter-Glo (AID 1508586;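 active = mean z-score across replicates of 1.96 or higher in either the MELAS or the Rieske mutant cell line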;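 also: z relative to plate mean and SD of compound and empty wells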)
[8] = MELAS cybrid survival, CellTiter-Glo 48 h, stronger effect = higher value
[9] = Rieske KO mouse fibroblast survival, CellTiter-Glo 72 h

In the case of `NS(=O)(=O)c1cccc(-c2cc3ccncc3cc2OCc2ccccc2)c1`, the liver cell % of control [1] is reported as 147%, the parasite % of control [1] is reported as 183% (inactive) and the percent of negative control (+Dex) [2] is reported as 95% (inactive). For the same compound, the z-score [2] was 0.36, the z-score [3] was 1.48 (inactive) and the z-score [4] was -0.246 (inactive). For the same compound, the EGFP object count [5] was 3.5, the EGFP/DsRed ratio [5] was 0.215 (inactive) and the fraction signal [6] was -0.012 (inactive). The z-score [7, 8] was 2.15 (active) and the z-score [7, 9] was 0.958.

With `N#Cc1ccc(Oc2nccc(-c3c(-c4ccc(F)cc4)ncn3C3CCNCC3)n2)cc1` the liver cell % of control [1] was 76.8%, the parasite % of control [1] was 142% (inactive) and the percent of negative control (+Dex) [2] was 90.5% (inactive). The z-score [2] was 0.29, the z-score [3] was 0.255 (inactive) and the z-score [4] was -0.275 (inactive). The EGFP object count [5] was 1, the EGFP/DsRed ratio [5] was 0.00276 (inactive) and the fraction signal [6] was -0.0025 (inactive). The z-score [7, 8] was -0.193 (inactive) and the z-score [7, 9] was -0.456.

In the case of `O=C(O[C@H]1CN[C@H](C#Cc2cc3ncnc(Nc4ccc(OCc5cccc(F)c5)c(Cl)c4)c3s2)C1)N1CCOCC1`, the liver cell % of control [1] is reported as 89.4%, the parasite % of control [1] is reported as 117% (inactive) and the percent of negative control (+Dex) [2] is reported as 74.5% (inactive). The z-score [2] was -1.65, the z-score [3] was 0.44 (inactive) and the z-score [4] was -0.505 (inactive). The EGFP object count [5] was 4.5, the EGFP/DsRed ratio [5] was 0.0369 (inactive) and the fraction signal [6] was -0.0095 (inactive). For the same compound, the z-score [7, 8] was -0.421 (inactive) and the z-score [7, 9] was -0.498.

For `CNC(=O)c1cc(-c2ccc(F)cc2)cc(-c2ccc(S(=O)(=O)N3CCCC3)cc2)c1N`, the liver cell % of control [1] was 102%, the parasite % of control [1] was 80.4% (inactive) and the percent of negative control (+Dex) [2] was 92% (inactive). For the same compound, the z-score [2] was -0.05, the z-score [3] was 0.5 (inactive) and the z-score [4] was -0.377 (inactive). The EGFP object count [5] was 6.5, the EGFP/DsRed ratio [5] was 0.244 (inactive) and the fraction signal [6] was -0.007 (inactive). For the same compound, the z-score [7, 8] was -0.388 (inactive) and the z-score [7, 9] was -0.623.

With `O=C1Nc2ccc(C(=O)c3ccco3)cc2/C1=C/c1cc(Cl)c(O)c(Cl)c1` the liver cell % of control [1] was 143%, the parasite % of control [1] was 74.2% (inactive) and the percent of negative control (+Dex) [2] was 91% (inactive). The z-score [2] was 0.035, the z-score [3] was 0.21 (inactive) and the z-score [4] was -0.774 (inactive). The EGFP object count [5] was 4.5, the EGFP/DsRed ratio [5] was 0.0627 (inactive) and the fraction signal [6] was -0.005 (inactive). The z-score [7, 8] was -1.39 (inactive) and the z-score [7, 9] was -0.429.

With `Fc1ccc(-c2c(-c3ccncc3)nc3n2CCS3)cc1` the liver cell % of control [1] was 113%, the parasite % of control [1] was 89.2% (inactive) and the percent of negative control (+Dex) [2] was 40% (active). The z-score [2] was -5.96, the z-score [3] was -1.12 (inactive) and the z-score [4] was 1.33 (inactive). The EGFP object count [5] was 1.5, the EGFP/DsRed ratio [5] was 0.0335 (inactive) and the fraction signal [6] was -0.0075 (inactive). The z-score [7, 8] was -0.499 (inactive) and the z-score [7, 9] was -0.254.

In the case of `Cc1cccc2c(N=Nc3ccc(S(N)(=O)=O)cc3)c(O)[nH]c12`, the liver cell % of control [1] is reported as 89.8%, the parasite % of control [1] is reported as 131% (inactive) and the percent of negative control (+Dex) [2] is reported as 111% (inactive). For the same compound, the z-score [2] was 1.54, the z-score [3] was -0.125 (inactive) and the z-score [4] was -0.036 (inactive). The EGFP object count [5] was 3.5, the EGFP/DsRed ratio [5] was 0.095 (inactive) and the fraction signal [6] was -0.0075 (inactive). The z-score [7, 8] was 0.912 (inactive) and the z-score [7, 9] was -0.47.

For `CC(=O)Nc1cccc(C#Cc2cncnc2Nc2ccc(OCc3cccc(F)c3)c(Cl)c2)c1`, the liver cell % of control [1] was 111%, the parasite % of control [1] was 108% (inactive) and the percent of negative control (+Dex) [2] was 89.5% (inactive). The z-score [2] was -0.925, the z-score [3] was 0.045 (inactive) and the z-score [4] was -0.803 (inactive). The EGFP object count [5] was 3.5, the EGFP/DsRed ratio [5] was 0.169 (inactive) and the fraction signal [6] was 0.0085 (inactive). For the same compound, the z-score [7, 8] was -0.744 (inactive) and the z-score [7, 9] was 0.00771.

In the case of `Cc1ccc(NC(=O)c2ccnc(N3CCCC3)c2)cc1-c1ccc(C(=O)NCC2CC2)cc1`, the liver cell % of control [1] is reported as 90.4%, the parasite % of control [1] is reported as 91.3% (inactive) and the percent of negative control (+Dex) [2] is reported as 104% (inactive). For the same compound, the z-score [2] was 0.86, the z-score [3] was -0.79 (inactive) and the z-score [4] was -0.27 (inactive). For the same compound, the EGFP object count [5] was 6, the EGFP/DsRed ratio [5] was 0.0951 (inactive) and the fraction signal [6] was -0.0005 (inactive). The z-score [7, 8] was -0.285 (inactive) and the z-score [7, 9] was -0.118.

In the case of `Oc1cccc(-c2nc(-c3ccccc3)[nH]c2-c2ccncc2)c1`, the liver cell % of control [1] is reported as 111%, the parasite % of control [1] is reported as 13.2% (active) and the percent of negative control (+Dex) [2] is reported as 124% (inactive). For the same compound, the z-score [2] was 1.75, the z-score [3] was 0.81 (inactive) and the z-score [4] was 1.63 (inactive). For the same compound, the EGFP object count [5] was 2.5, the EGFP/DsRed ratio [5] was 0.0183 (inactive) and the fraction signal [6] was 0.0025 (inactive). The z-score [7, 8] was -0.947 (inactive) and the z-score [7, 9] was -0.653.

In the case of `C[C@@H](Oc1cc(-n2cnc3ccc(OC[C@@H](O)CO)cc32)sc1C(N)=O)c1ccccc1Cl`, the liver cell % of control [1] is reported as 94.6%, the parasite % of control [1] is reported as 81.9% (inactive) and the percent of negative control (+Dex) [2] is reported as 90% (inactive). For the same compound, the z-score [2] was -0.93, the z-score [3] was 0.155 (inactive) and the z-score [4] was -1.41 (inactive). For the same compound, the EGFP object count [5] was 5, the EGFP/DsRed ratio [5] was 0.0656 (inactive) and the fraction signal [6] was -0.0045 (inactive). For the same compound, the z-score [7, 8] was -0.759 (inactive) and the z-score [7, 9] was 0.965.

In the case of `CC(=O)Nc1cccc(C#Cc2cncnc2Nc2ccc(OCc3cccc(F)c3)c(Cl)c2)n1`, the liver cell % of control [1] is reported as 82.2%, the parasite % of control [1] is reported as 102% (inactive) and the percent of negative control (+Dex) [2] is reported as 68% (inactive). For the same compound, the z-score [2] was -2.19, the z-score [3] was 0.02 (inactive) and the z-score [4] was 0.499 (inactive). For the same compound, the EGFP object count [5] was 6.5, the EGFP/DsRed ratio [5] was 0.198 (inactive) and the fraction signal [6] was -0.0035 (inactive). The z-score [7, 8] was 0.392 (inactive) and the z-score [7, 9] was -0.337.

In the case of `COc1ccc(-c2nn3ncccc3c2-c2ccnc(Nc3ccc(Cl)c(C(F)(F)F)c3)n2)cc1`, the liver cell % of control [1] is reported as 101%, the parasite % of control [1] is reported as 87.8% (inactive) and the percent of negative control (+Dex) [2] is reported as 98% (inactive). For the same compound, the z-score [2] was 0.34, the z-score [3] was -1.15 (inactive) and the z-score [4] was -0.74 (inactive). The EGFP object count [5] was 2.5, the EGFP/DsRed ratio [5] was 0.0806 (inactive) and the fraction signal [6] was -0.0025 (inactive). The z-score [7, 8] was 1.48 (inactive) and the z-score [7, 9] was -0.347.

In the case of `COc1cc(N2CCN(C(C)C)CC2)ccc1Nc1nc(Nc2cccc(F)c2C(=O)O)c2cc[nH]c2n1`, the liver cell % of control [1] is reported as 115%, the parasite % of control [1] is reported as 124% (inactive) and the percent of negative control (+Dex) [2] is reported as 100% (inactive). The z-score [2] was -0.075, the z-score [3] was 1.24 (inactive) and the z-score [4] was -0.341 (inactive). The EGFP object count [5] was 4, the EGFP/DsRed ratio [5] was 0.0569 (inactive) and the fraction signal [6] was 0.0115 (inactive). For the same compound, the z-score [7, 8] was -0.385 (inactive) and the z-score [7, 9] was -0.236.
